Experimental findings from ChEMBL document CHEMBL3988442, “University of Dundee, Small-Polar-MMV Screening Library” (2021) are described below.

Molecules are shown by their SMILES.

Assay [1] addresses T1, Aspartate--tRNA(Asp/Asn) ligase (Mycobacterium tuberculosis (strain ATCC 25618 / H37Rv)) (UniProt P9WFW3).
T1 sequence (whole entry): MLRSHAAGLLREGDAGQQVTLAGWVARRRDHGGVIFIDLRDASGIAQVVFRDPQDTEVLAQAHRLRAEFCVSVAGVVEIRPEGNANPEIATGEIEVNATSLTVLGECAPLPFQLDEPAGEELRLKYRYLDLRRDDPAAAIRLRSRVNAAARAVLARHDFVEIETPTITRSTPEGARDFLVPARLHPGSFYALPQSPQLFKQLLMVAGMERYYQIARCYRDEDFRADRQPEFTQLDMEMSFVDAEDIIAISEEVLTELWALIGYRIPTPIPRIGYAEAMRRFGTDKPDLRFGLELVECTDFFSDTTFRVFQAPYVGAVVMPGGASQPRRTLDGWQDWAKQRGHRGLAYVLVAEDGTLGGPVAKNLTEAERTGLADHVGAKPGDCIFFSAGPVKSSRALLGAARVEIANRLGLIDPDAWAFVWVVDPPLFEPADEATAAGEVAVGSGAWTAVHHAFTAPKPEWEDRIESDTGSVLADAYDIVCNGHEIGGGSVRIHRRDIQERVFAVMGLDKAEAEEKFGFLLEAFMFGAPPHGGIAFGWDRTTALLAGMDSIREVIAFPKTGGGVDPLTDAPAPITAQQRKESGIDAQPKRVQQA
Kind of assay: Assay for Asp RNA synthetase-1 from Mycobacterium tuberculosis. Format: functional. On the set-up: scale not given: direction of the effect not stated beside the values. The conditions noted are these: 30 µM.

The target of assay [2] is Shiga toxin 2 (Escherichia coli O157:H7) (UniProt P09385+P09386). The assay can be described thus: E. coli 0.157:H7 Shiga Toxin SOP - stx2 screening assay. Also noted: scale not given: direction of the effect not stated beside the values. Particulars: 30 µM. The class given is functional.

On to `CC(C)Cc1noc(CN2CCN(C(=O)c3cccc(F)c3)CC2)n1`, for which the values for the Percent Effect in assay [1] and in assay [2] were -0.41% and -17.7%, respectively.

`CN(C)C(=O)N1Cc2nnn(C)c2C(COCC2CC2)C1` (configuration not stated): the results for the Percent Effect in assay [1] and in assay [2] were 3.51% and -35.2%, respectively.

In the case of `NC(=O)c1nc(COc2ccc3c(c2)OCO3)no1`, the Percent Effect is -0.145% in assay [1] and -76.3% in assay [2].

Turning to `COc1cccn(CC(=O)N(C)CCOc2cc(C)cc(C)c2)c1=O`, the Percent Effect in assay [1] is 38.9%; in assay [2] it was -20.3%.

For `COc1c(C2CCCN2C(=O)c2csc(C(C)C)n2)c(C)nn1C` (configuration not stated), the results for the Percent Effect in assay [1] and in assay [2] were 5.31% and 4.42%, respectively.

As to `COc1ccc(N2CCC(C(=O)/N=c3/[nH]ccs3)CC2)nn1`, the Percent Effect in assay [1] was -0.842%; in assay [2], -7.73%.

`CC(=O)c1ccc(C(=O)NCCCOC(C)c2ccccc2)s1` (configuration not stated): the Percent Effect in assay [1] was -4.7%; in assay [2] it was -71.8%.

For `N#Cc1cccnc1NCCNC(=O)N1CCCSCC1`, the Percent Effect in assay [1] stood at 0.546%; in assay [2] it was 12.8%.

Take `Cc1ccc(C(=O)N2CCN(CCC(C)(C)C)CC2)c(=O)[nH]1`: the Percent Effect is -4.54% in assay [1] and 1.57% in assay [2].

Take `Cc1ccc(N2CC3(COCCN(Cc4nccs4)C3)OCC2=O)s1` (configuration not stated): the results for the Percent Effect in assay [1] and in assay [2] were 7.04% and -13.5%, respectively.

As for `COCc1ccccc1NC(=O)[C@@H]1CCCN1C(=O)c1ccco1`, the Percent Effect was -0.557% in assay [1] and -2.06% in assay [2].
